NPSR antagonist – qHTS Assay for Antagonists of the Neuropeptide S Receptor: cAMP Signal Transduction; Q6W5P4; CHO-NPSR cells, cAMP TR-FRET, antagonist mode; Potency, µM (highest dose often 38.3 µM), for the others: at the highest dose activity change, negative = inhibition, actives largely listed as inhibitors; 1% of 220,000 active; AID 1461, 2008; further: potency means the concentration at half of the fitted maximal effect; nearly all actives have a fitted effect of over 50% in size
Target sequence (Q6W5P4 whole entry, looked up): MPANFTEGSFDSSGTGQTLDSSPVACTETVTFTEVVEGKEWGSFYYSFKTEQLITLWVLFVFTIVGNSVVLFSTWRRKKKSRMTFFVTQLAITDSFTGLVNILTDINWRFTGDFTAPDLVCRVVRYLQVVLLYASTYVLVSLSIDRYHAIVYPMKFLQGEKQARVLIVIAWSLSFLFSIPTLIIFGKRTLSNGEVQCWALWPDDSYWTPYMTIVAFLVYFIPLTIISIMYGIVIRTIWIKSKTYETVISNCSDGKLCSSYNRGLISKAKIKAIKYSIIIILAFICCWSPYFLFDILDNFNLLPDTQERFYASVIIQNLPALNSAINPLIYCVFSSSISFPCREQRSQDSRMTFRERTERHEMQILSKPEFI
Tau FP inhib – qHTS for Inhibitors of Tau Fibril Formation, Fluorescence Polarization | Microtubule-associated protein tau (Homo sapiens), P10636 | K18 P301L tau heparin fibrillization, Alexa594 FP, 6 h | Potency, µM (doses to about 57.7 µM), for the others: at the highest dose activity, negative = inhibition, hits mostly inhibitors | 0.39% of 280,000 active | AID 1468, 2008; further: potency means the concentration at half of the fitted maximal effect; nearly all actives have a fitted effect of over 55% in size
Target sequence (P10636 561-689 P618L limits assumed): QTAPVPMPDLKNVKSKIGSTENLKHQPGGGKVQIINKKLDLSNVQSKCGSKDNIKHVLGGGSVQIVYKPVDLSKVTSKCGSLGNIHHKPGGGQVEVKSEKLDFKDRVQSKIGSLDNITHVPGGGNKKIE
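Steps: dispense K18 P301L tau (15 uM plus 0.24 uM Alexa 594 tracer, final) in pH 7 sodium acetate; add compound; add heparin (20 uM final); incubate 6 hr, 37 C; add ThT (30 uM final); after 1 hr ambient, read FP.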
Tau ThT inhib – qHTS for Inhibitors of Tau Fibril Formation, Thioflavin T Binding. recombinant tau K18 P301L, heparin-induced fibrillization, ThT fluorescence. Potency, µM (doses to about 57.4 µM), inactives show at the top dose activity, negative = inhibition, actives largely listed as inhibitors. 2.1% of 270,000 active. Microtubule-associated protein tau (Homo sapiens), P10636. AID 1460, 2008; further: potency means the concentration at half of the fitted maximal effect; nearly all actives have a fitted effect of over 55% in size
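K18 P301L tau (15 uM + 0.24 uM Alexa 594-tagged), heparin 20 uM, NaOAc pH 7, 6 h 37 C; ThT 30 uM, 1 h RT, ex 450/em 510 nm.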
KDM4E inh – qHTS Assay for Inhibitors of Human Jumonji Domain Containing 2E (JMJD2E) | Lysine-specific demethylase 4E (Homo sapiens), B2RXH2 | JMJD2E catalytic domain, FDH-coupled NADH fluorescence (FDH is formaldehyde dehydrogenase) | Potency, µM (titrated, usually from 57.1 µM), for the others: at the highest dose activity change, negative = inhibition, usual class: inhibitors | 1.6% of 230,000 active; active means well fitted inhibition curve with a large enough effect, not every such curve was filed as active; inconclusive means small, poorly fitted or top-dose-only effect, or another doubt; inactive means no such curve, though single readings can be large or run the other way;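 further: potency means the concentration at half of the fitted maximal effect; 0% = wells with enzyme and -100% = buffer wells without enzyme; nearly all actives have a fitted effect of over 50% in size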
Tau fluor cs – Counterscreen qHTS for Inhibitors of Tau Fibril Formation, Fluorescence Polarization; tau K18 P301L Alexa594 fluorescence, heparin fibrillization; Potency, µM (series often up to 57.7 µM), for the others: at the highest dose activity change, negative = decrease; 0.93% of 280,000 active; AID 1463, 2008; further: potency means the concentration at half of the fitted maximal effect; nearly all actives have a fitted effect of over 55% in size
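Human tau K18 P301L (15 uM unlabeled, 0.24 uM Alexa 594-labeled) in 100 mM sodium acetate pH 7 with 20 uM heparin, 6 hr at 37 C. ThT 30 uM added, 1 hr ambient; Alexa 594 FP and total fluorescence read at 555/632 nm.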
PNC inhibitor – High Content Assay for Compounds that inhibit the Assembly of the Perinucleolar Compartment. PC3M PTB-GFP, PNC prevalence imaging, 16 h; active compounds read low. 3.1% of 140,000 active. activity change (PNC), negative = inhibition, % at 10 µM;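 active means readout at or below -70, meaning at least 70% loss of cells showing the perinucleolar compartment, a nuclear body marking cancer cells; inconclusive means readout between -30 and a set limit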;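 further: plate controls were DMSO wells for no effect and camptothecin positive control wells for full effect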
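PC3M cells stably expressing PTB-GFP, 750–1000 cells/well, treated 16 h at 37 °C with compound (23 nl of library stock), in duplicate. After paraformaldehyde fixation and Hoechst stain, imaged at 20x; PNC prevalence scored by image analysis.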
* = called active by the depositor; ? = inconclusive; nt = no result given; [ ] = another dose, or the depositor's remark. Rows were chosen to be rich in hits. Some 5.1% of all compounds tested hit in one or more screens of this group. Unless noted, the call rests on the fitted dose curve; in most records, active means well fitted curve in the direction sought with a large enough effect; inconclusive means small, poorly fitted or top-dose-only effect, or another doubt; inactive means no such curve, though single readings can be large; an effect the other way counts as inactive or inconclusive. Unless noted, on the % scale 0 is the no-effect control and ±100 the full control effect.

SMILES | NPSR antagonist | Tau FP inhib | Tau ThT inhib | KDM4E inh | Tau fluor cs | PNC inhibitor
COC(=O)c1ccc(NC(=O)Cc2coc3cc(C)ccc23)cc1 | nt | ? | -14.1% | nt | ? | nt
Cc1ccc(-c2[nH][nH]c(=O)c(=O)c2N=Nc2ccccc2)cc1 | 1.6% | 4.5% | nt | -28.5% | -11.4% | nt
COCCOC(=O)c1[nH]c2c(c1C)C(=O)CC(c1ccco1)C2 (stereo not given) | ? | -1.2% | -15.5% | -23.0% | -2.1% | -95.0*
Cc1ccc(NC(=O)c2nc(S(C)(=O)=O)ncc2N(Cc2ccccc2)Cc2ccco2)c(C)c1 | nt | -5.8% | -3.8% | nt | -11.7% | nt
CCOC(=O)c1cc(S(=O)(=O)Nc2cc(F)ccc2C)[nH]n1 | nt | -7.7% | -2.9% | nt | -6.0% | nt
O=C(N/N=C/c1ccccc1C(=O)O)c1ccccc1Br | 21.2% | -2.6% | -0.9% | -26.2% | 0.4% | nt
Cc1ccc(Nc2ncc(C(=O)Nc3ccc(F)cc3F)c3ccccc23)cc1Cl | nt | ? | -0.9% | nt | ? | nt
CCCCN1CCc2c([nH]c3ccc(C)cc23)C1=O | -27.9%[46.1 µM] | -5.0% | -9.9% | -14.4% | -11.3% | -100.0*
Cc1ccc(-c2nn(-c3ccc(F)cc3F)c3c2cnc2ccc(F)cc23)cc1 | nt | 1.3% | 7.3% | nt | 5.1% | nt
COc1cc2[nH]cc(C(=O)NCCc3ccccc3)c(=O)c2cc1OC | -15.5%[46.1 µM] | ? | -9.8% | -3.5% | ? | -100.0*
COc1cc(-c2nc(-c3ccccc3)c(-c3ccc(Br)cc3)[nH]2)cc(OC)c1O | nt | 4.1% | ? | nt | 11.2µM*[quencher] | nt
Cn1c(CNC(=O)CSc2n[nH]c(-c3ccccc3)n2)nc2ccccc21 | nt | -3.5% | 0.2% | nt | -4.5% | nt
COc1ccc(CCNC(=O)c2ccc3c(c2)sc2nc(-c4ccccc4)cn23)cc1OC | nt | -8.4% | -1.0% | nt | -2.0% | nt
CCOC(=O)c1cc(-c2ccc(OC(F)F)cc2)nc2c1c(=O)[nH]c(=O)n2C | 13.7% | 8.1% | 0.9% | -5.0% | -0.3% | -84.0*
Cc1ccccc1OCC(=O)NCC(c1ccc(Cl)cc1)N1CCCCC1 (stereo not given) | nt | 8.8% | -5.9% | nt | -2.2% | nt
Cc1ccc(S(=O)(=O)/C(C#N)=C/c2c[nH]c3ccccc23)cc1 | -13.4%[46.1 µM] | 12.6µM* | ? | -10.7% | 10µM*[quencher] | ?
O=C(N1CCOCC1)C1(c2ccccc2)CCCCC1 | -7.5%[46.1 µM] | 0.5% | -11.2% | 12.7% | -5.7% | -105.1*
CCc1ccc(NC(=O)Cn2nc(SC)c(S(=O)(=O)c3ccc(OC)cc3)c2N)cc1 | nt | ? | 3.6% | nt | -21.0% | nt
CN1C(=O)/C(=C/c2cc(N=Nc3ccccc3)ccc2O)SC1=S | -19.1%[46.1 µM] | ? | 4.47µM* | -6.7% | 6.31µM*[quencher] | -23.8
Cc1[nH]n(-c2ccc([N+](=O)[O-])cc2)c(=O)c1C=NCCc1c(C)[nH]c2ccccc12 | -30.4% | ? | ? | -4.3% | 22.4µM*[quencher] | -25.0
O=C(NCCNC(=O)c1cc(OCC(F)(F)F)ccc1OCC(F)(F)F)Nc1ccc(OC(F)(F)F)cc1 | -20.5%[46.1 µM] | 3.55µM* | 10.3% | -1.4% | -25.6% | 2.0
N#CCSc1nnc(COc2cccc3ccccc23)n1-c1cccc(Cl)c1 | -13.4%[7.67 µM] | 10.9% | -12.1% | -10.6% | -19.7% | -80.1*
O=C(NC1CCCCCC1)c1cc2c(Cl)nc3ccccc3c2s1 | nt | -1.1% | -9.5% | nt | -29.4% | nt
COc1ccc2nc(N3CCCCC3)c(/C=C3\SC(=S)NC3=O)cc2c1 | -31.2% | -2.6% | 14.1µM* | 1.4% | ? | nt
Cc1nn(-c2ccccc2)c(C)c1/C=N/NC(=O)c1cc(-c2cccs2)[nH]n1 | 4.7% | -7.5% | 4.3% | ? | -29.0% | -115.1*
SMILES | NPSR antagonist | Tau FP inhib | Tau ThT inhib | KDM4E inh | Tau fluor cs | PNC inhibitor
CC(C)c1cccc2cc3c(nc12)-c1cccc(=O)n1C3 | nt | -4.5% | -23.2% | ? | -17.2% | nt
COc1ccc(N2CCN(C(=O)CCn3cnc4onc(-c5ccc(F)cc5)c4c3=O)CC2)cc1 | nt | 7.6% | ? | nt | ? | nt
Cc1ccc(NC(=O)Nc2nnc(CSCCOc3ccc(Cl)cc3)s2)cc1 | 15.2% | ? | -2.5% | 9.1% | -24.9% | -15.0
C=CCNC(=S)NNC(=O)c1ccc(OCCCC)cc1 | 5.4%[46.1 µM] | 1.8% | 3.8% | 3.6% | 3.7% | -121.7*
CN(C(=O)c1ccc2c(=O)n3c(nc2c1)CCCCC3)c1ccccc1 | -3.0%[46.1 µM] | -12.2% | -2.8% | 8.1% | -6.4% | -100.0*
COC(=O)c1cc2sccc2n1Cc1ccc(F)cc1Cl | nt | ? | -7.2% | nt | -13.7% | nt
CCOc1ccc(N2C(=O)N(Cc3ccc(C)cc3C)c3ccccc3S2(=O)=O)cc1 | nt | -14.1% | 11.2% | nt | -3.6% | nt
O=C(NCc1cccs1)c1cc(-c2cccc(Cl)c2)on1 | 2.7%[46.1 µM] | 5.8% | -7.5% | 6.4% | -1.9% | -124.1*
COc1ccc(-c2c(N)nnc3c2[nH]c2ccccc23)cc1OC | -7.2%[46.1 µM] | -11.7% | ? | 1.5% | -24.2% | 13.0
Cc1ccccc1NC(=O)/C(=C/c1ccccc1)c1ccccc1 | ? | -1.9% | ? | -4.6% | -12.1% | -2.6
CC(Sc1nccn1C)C(=O)Nc1ccccc1C#N (stereo not given) | nt | 6.2% | -8.3% | nt | -11.2% | nt
CC(C)(C)NC(=O)CCC1COc2ccccc2O1 (stereo not given) | 0.6%[46.1 µM] | -7.5% | -7.6% | -8.9% | -4.2% | 15.5
C#CCSc1nc2sc3c(c2c(=O)n1-c1cccc(OC)c1)CCN(C(C)=O)C3 | nt | ? | 25.1µM* | nt | -7.6% | nt
COC(=O)c1scc(S(=O)(=O)C(C)C)c1N/N=C(\C#N)C(=O)c1ccc(Cl)cc1 | 25.2%[7.67 µM] | 6.9% | ? | -6.3% | -6.3% | nt
O=C(O)CN(c1ccc(F)cc1)S(=O)(=O)c1ccc2c(c1)OCCO2 | 8.4%[46.1 µM] | -14.3% | -11.0% | 6.1% | -10.0% | 27.4
Fc1ccc(/C=N/NC2=Nc3cccc4cccc2c34)cc1 | -14.3% | 6.2% | 2.24µM* | 10.3% | ? | 9.5
O=C(Nc1cccc(-c2csc(-c3ccccc3)n2)c1)c1cccs1 | -20.2%[46.1 µM] | 14.1µM* | ? | ? | ? | 36.6

Compound activity deposited in PubChem BioAssay by National Center for Advancing Translational Sciences (NCATS).
